POLB inh – blocks human DNA polymerase beta activity. P06746. Pol beta primer extension/strand displacement, fluorescence kinetic. Potency, µM (series often up to 114 µM), actives largely listed as inhibitors. hit rate 1.3% among 340,000. AID 485314
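Human Pol beta at 10 nM; strand-displacement substrate 50 nM final. Compound exposure 15 min at room temperature before start, reaction 10 min at room temperature.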
Pol eta inh-1 – inhibitors of human DNA polymerase eta. recombinant Pol eta, fluorescent DNA replication assay. Potency, µM (top dose mostly 114 µM), usual class: inhibitors. Q9Y253. hit rate 1.2% among 390,000. AID 588591
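Pol eta (10 nM) was preincubated with compounds for 15 min at room temperature, after which fluorescent replication substrate (50 nM final) was added to start the reaction. Fluorescence was read kinetically at 0 and 10 min.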
TDP1 inh – inhibitors of human tyrosyl-DNA phosphodiesterase TDP1; Q9NUW8; AID 485290; Potency, µM (series often up to 130 µM), hits mostly inhibitors; hit rate 0.28% among 350,000; recombinant TDP1, AlphaScreen DNA substrate cleavage; note: nearly all actives have a fitted effect of over 40% in size
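Tdp1 1 nM final; 15 min RT w/ cpd; substrate 15 nM, 5 min; beads 10 ug/ml, 10 min; AlphaScreen read. Neg ctrl: no enzyme.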
Pol iota inh – DNA polymerase iota (human) inhibition. Q9UNA4. Pol iota fluorescent replication assay, 10 min. Potency, µM (highest dose often 115 µM), most hits filed as inhibitors. hit rate 1% among 390,000
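Fluorescent replication assay read twice, at 0 min and 10 min after adding 50 nM (final) substrate. Enzyme (10 nM) and compounds were first incubated 15 min at room temperature; enzyme-free buffer wells were negative controls.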
Pol kappa inh-1 – DNA polymerase kappa (human) inhibition. AID 588579. hit rate 0.53% among 400,000. purified Pol kappa, fluorescent DNA synthesis assay, 10 min. Q9UBT6. Potency, µM (top dose mostly 107 µM), actives largely listed as inhibitors
Target sequence (Q9UBT6 whole entry, looked up): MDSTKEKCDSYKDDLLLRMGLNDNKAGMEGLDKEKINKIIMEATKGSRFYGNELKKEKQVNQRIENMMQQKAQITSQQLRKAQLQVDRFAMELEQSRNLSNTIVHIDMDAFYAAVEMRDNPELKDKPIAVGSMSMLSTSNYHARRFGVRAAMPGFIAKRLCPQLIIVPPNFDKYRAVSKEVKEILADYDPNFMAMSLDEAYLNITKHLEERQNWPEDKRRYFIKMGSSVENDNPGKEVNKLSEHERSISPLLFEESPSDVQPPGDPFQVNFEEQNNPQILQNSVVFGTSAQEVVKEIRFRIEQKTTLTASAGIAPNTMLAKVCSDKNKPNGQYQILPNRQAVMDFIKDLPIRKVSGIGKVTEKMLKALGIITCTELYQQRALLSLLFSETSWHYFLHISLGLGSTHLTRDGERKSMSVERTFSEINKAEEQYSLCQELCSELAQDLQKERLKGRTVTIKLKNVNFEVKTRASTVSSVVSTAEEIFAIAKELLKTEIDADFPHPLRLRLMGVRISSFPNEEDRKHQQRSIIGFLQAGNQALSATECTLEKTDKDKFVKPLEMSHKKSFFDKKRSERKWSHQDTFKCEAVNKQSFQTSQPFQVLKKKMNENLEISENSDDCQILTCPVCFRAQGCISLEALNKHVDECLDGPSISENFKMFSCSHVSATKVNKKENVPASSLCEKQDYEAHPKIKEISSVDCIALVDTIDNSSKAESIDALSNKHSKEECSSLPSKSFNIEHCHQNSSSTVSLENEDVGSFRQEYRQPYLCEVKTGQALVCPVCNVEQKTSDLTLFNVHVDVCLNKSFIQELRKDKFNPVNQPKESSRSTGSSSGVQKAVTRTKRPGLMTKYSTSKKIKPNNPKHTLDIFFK
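Fluorescent qHTS in 1536-well format: enzyme (10 nM) and compound sat 15 min at room temperature before 50 nM substrate (final) was added. Signal taken at 0 and 10 min; no-enzyme buffer wells were negative controls.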
FEN1 inhibitor – blocks human flap endonuclease 1 | Recombinant FEN1 flap cleavage, fluorescence, 15 min | hit rate 0.35% among 390,000 | Potency, µM (top dose mostly 114 µM), usual class: inhibitors; note: nearly all actives have a fitted effect of over 65% in size
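FEN1 at 10 nM preincubated with compounds 15 min at room temperature, then flap DNA substrate added at 50 nM final. Signal read at 0 and 15 min; concentration-response fitted with four-parameter Hill equation.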
Pol kappa inh-2 – Pol kappa (human) inhibition, cherry-pick confirmation. shares compounds with Pol eta inh-1. purified Pol-kappa, fluorescent strand-displacement substrate. Potency, µM, actives largely listed as inhibitors. hit rate 76% among 920
Pol eta inh-2 – Pol eta (human) inhibition, cherry-pick confirmation; hit rate 64% among 2,600; Potency, µM, actives largely listed as inhibitors; Pol eta primer extension, TAMRA/BHQ fluorescence, 10 min; AID 720502; shares compounds with Pol eta inh-1
Of the large screens only hits and unclear results are named; the others gave an inactive call (follow-up assays come after a bar, where shown). A selection: hits, their analogues and other compounds. The true share with any hit is near 2.4%. Calls come from the whole dose curve; as a rule, active = well fitted curve in the direction sought with a large enough effect; inconclusive = small, poorly fitted or top-dose-only effect, or another doubt; inactive = no such curve, though single readings can be large; an effect the other way counts as inactive or inconclusive.

COC(=O)c1ccc2c(c1O)C(=O)c1ccccc1C2=O	Pol iota inh inconclusive
CCOC(=O)CN1C(=O)S/C(=C\c2ccc(-c3cccc(C(=O)O)c3C)o2)C1=O	Pol eta inh-1 inconclusive, Pol iota inh inconclusive (no result: POLB inh, TDP1 inh)
Cc1ccc(CN2[C@H](C)[C@H](c3ccccc3)OCCS2(=O)=O)cc1	FEN1 inhibitor inconclusive (no result: POLB inh, Pol eta inh-1, TDP1 inh)
Cc1[nH]n(-c2ccccc2)c(=O)c1C(c1cccc([N+](=O)[O-])c1)c1c(C)[nH]n(-c2ccccc2)c1=O	Pol iota inh inconclusive, FEN1 inhibitor inconclusive
COc1cc(/C=C2/C(C)=C(C#N)c3nc(N)c(C#N)c(C)c32)ccc1OCC(=O)O	POLB inh inconclusive, Pol eta inh-1 18µM, Pol iota inh inconclusive, Pol kappa inh-1 89µM, FEN1 inhibitor inconclusive | Pol eta inh-2 30
O=C1CN(S(=O)(=O)c2cc(Br)ccc2Br)CCN1	none (no result: POLB inh)
Cc1ccc(C)c(CNC(=O)C2CCN(c3nc4ccccc4nc3C(F)(F)F)CC2)c1	none
O=C(Nc1cccc(C(F)(F)F)c1)c1ccc2snnc2c1	none
O=C(O)C1CC=CCC1C(=O)N1CCc2ccccc21 (stereo not given)	POLB inh 20µM, Pol eta inh-1 inconclusive, TDP1 inh 22µM, Pol kappa inh-1 inconclusive | Pol eta inh-2 inconclusive
COc1cc(S(=O)(=O)n2ccnc2C(C)C)ccc1Br	none
O=C(/C=C/c1ccc(-c2ccccc2[N+](=O)[O-])o1)c1ccco1	POLB inh inconclusive, Pol eta inh-1 40µM, Pol iota inh inconclusive, Pol kappa inh-1 inconclusive | Pol eta inh-2 76
Cc1ccc(S(=O)(=O)NN2C(=O)/C(=C\c3ccc(Cl)cc3)SC2=S)cc1	Pol eta inh-1 40µM, Pol iota inh inconclusive, FEN1 inhibitor inconclusive (no result: TDP1 inh) | Pol eta inh-2 24
Cc1ccccc1NS(=O)(=O)c1ccc2[nH]cc(C(=O)NC(C)c3ccccc3)c(=O)c2c1 (stereo not given)	POLB inh 40µM, Pol eta inh-1 25µM, TDP1 inh inconclusive, Pol iota inh inconclusive | Pol eta inh-2 inconclusive
CCC(=O)N(C1=C(NC(C)C)C(=O)c2ccccc2C1=O)C(C)C	Pol iota inh inconclusive (no result: TDP1 inh)
Cc1ccccc1NS(=O)(=O)c1ccc2[nH]cc(C(=O)N3CCCCC3)c(=O)c2c1	POLB inh inconclusive, Pol eta inh-1 45µM, TDP1 inh 22µM, Pol iota inh inconclusive | Pol eta inh-2 76
O=C1NC(=O)/C(=C/c2ccccc2Oc2ccc(Cl)cc2)S1	POLB inh inconclusive, Pol iota inh inconclusive
Cc1ccc(CCNC(=O)c2c[nH]c3ccc(S(=O)(=O)Nc4ccc(C)cc4C)cc3c2=O)cc1	POLB inh inconclusive, Pol eta inh-1 50µM, Pol iota inh inconclusive (no result: TDP1 inh) | Pol eta inh-2 inconclusive
N#C/C(=C/c1ccc(-c2ccc(C(=O)O)c(Cl)c2)o1)C(=O)NCC1CCCO1 (stereo not given)	POLB inh inconclusive, Pol eta inh-1 10µM, Pol iota inh inconclusive, Pol kappa inh-1 inconclusive (no result: TDP1 inh) | Pol eta inh-2 inconclusive
COc1cc(O)c(C(C)=O)c(OC)c1	none (no result: POLB inh)
C[n+]1ccc(/C=C/c2ccccc2O)c2ccccc21	FEN1 inhibitor inconclusive
O=c1c(Br)ccc(Br)cc1Br	Pol eta inh-1 28µM, Pol iota inh 7.1µM, FEN1 inhibitor inconclusive (no result: POLB inh, TDP1 inh) | Pol eta inh-2 inconclusive
CC1(OC(=O)C2CCCC2)C(=O)C=C2C=C(c3ccsc3)N(Cc3ccco3)C=C2C1=O (stereo not given)	POLB inh inconclusive, Pol iota inh inconclusive, Pol kappa inh-1 25µM, FEN1 inhibitor inconclusive | Pol eta inh-2 2.4
Cn1nnnc1SCC1=C(C(=O)O)N2C(=O)C(NC(=O)C3CC3c3ccccc3)C2SC1 (stereo not given)	POLB inh 32µM, Pol eta inh-1 14µM, Pol iota inh 14µM, Pol kappa inh-1 inconclusive | Pol kappa inh-2 67 | Pol eta inh-2 48
CC(C(=O)NC1C(=O)N2C(C(=O)O)=C(CSc3nnnn3C)CSC12)n1cc(Br)cn1 (stereo not given)	POLB inh 18µM, Pol eta inh-1 32µM, Pol iota inh inconclusive, Pol kappa inh-1 inconclusive | Pol eta inh-2 inconclusive
NC(Cc1ccccc1)C(O)c1ccco1 (stereo not given)	none (no result: POLB inh, Pol eta inh-1)
C/C(N)=C(/C#N)C(=O)CN1C(=O)NC(Cc2c[nH]c3ccccc23)C1=O (stereo not given)	POLB inh 28µM, Pol eta inh-1 32µM, Pol iota inh inconclusive, Pol kappa inh-1 inconclusive (no result: TDP1 inh) | Pol eta inh-2 inconclusive
Cc1ccccc1Cn1ccn(-c2ccc(F)c(F)c2)c(=O)c1=O	none
COc1cc(-c2cc(=O)c3c(O)c(OC)c(OC)cc3o2)cc(OC)c1O	POLB inh 28µM, Pol eta inh-1 22µM, Pol iota inh inconclusive, Pol kappa inh-1 79µM (no result: TDP1 inh) | Pol eta inh-2 67
Cc1cc(C)nc(SCC(=O)NNS(=O)(=O)c2ccc(C#N)cc2)n1	Pol eta inh-1 13µM, Pol iota inh 18µM, Pol kappa inh-1 inconclusive (no result: POLB inh, TDP1 inh) | Pol kappa inh-2 inconclusive | Pol eta inh-2 76
C[C@@H](C(=O)Nc1nc(-c2ccccn2)cs1)N1C(=O)C2CCCCC2C1=O (stereo not given in full)	POLB inh 13µM, Pol eta inh-1 13µM, Pol iota inh 7.1µM | Pol eta inh-2 inconclusive
Cc1ccc(S(=O)(=O)n2ccc3c(OCCOCCNCc4ccc(F)cc4)cccc32)cc1	none (no result: TDP1 inh)
Cc1ccc(/C(N)=N/OC(=O)Cc2cccs2)cc1	none
CC(=O)/C=C/c1ccc2c(c1)S(=O)(=O)N(C1CCCC1)[C@H]2CC(C)=O	Pol iota inh inconclusive, FEN1 inhibitor inconclusive (no result: POLB inh, Pol eta inh-1, TDP1 inh)
Cc1cccc(C(c2sc3nc(-c4ccco4)nn3c2O)N2CCOCC2)c1 (stereo not given)	none
O=C(COC(=O)c1cncc(Br)c1)Nc1nnc(-c2ccccc2)o1	Pol eta inh-1 40µM, Pol iota inh inconclusive, Pol kappa inh-1 inconclusive (no result: POLB inh, TDP1 inh) | Pol eta inh-2 60
CCOc1ccc(C(=O)Nc2cc(NC(=O)c3ccc(OCC)c(Cl)c3)cc(C(=O)O)c2)cc1Cl	POLB inh 18µM, Pol eta inh-1 32µM, Pol iota inh inconclusive, FEN1 inhibitor inconclusive (no result: TDP1 inh) | Pol kappa inh-2 21
COc1cc(NS(=O)(=O)c2ccc(N/C=C(\C#N)c3nc4cc(Cl)ccc4o3)cc2)nc(OC)n1	Pol eta inh-1 35µM | Pol eta inh-2 inconclusive
CCOC(=O)c1ccc(NC(=O)c2cc3c(=O)n(C)c4ccccc4c3n2C)cc1	Pol iota inh inconclusive
COc1cccc(Nc2nn3c(=O)c4ccccc4nc3s2)c1	Pol eta inh-1 50µM, FEN1 inhibitor inconclusive (no result: POLB inh) | Pol eta inh-2 inconclusive
Cc1ccc(-n2nc3c(c2NC(=O)c2c(-c4ccccc4Cl)noc2C)CSC3)cc1	Pol iota inh inconclusive

Screening results (PubChem)
